Data on 39 compounds can be found in the supplement of paper PMC12494721.

The structures appear in SMILES notation. Counter-ions that a name gives are not always drawn.

For one test, the system named is Klebsiella aerogenes DSM 30053. The experiment in a line: fold change of Putrescine concentration vs plate DMSO controls (fold change (ratio)); higher = more amine produced, active = hit call of the paper (significant change in both replicates, either direction). To be noted: incubation time: 27 h, anaerobic, 37 °C. In short, it runs like this:
(§1)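 Each value is the fold change relative to DMSO-only wells on the same plate. Four gut bacterial strains were grown anaerobically in mGAM at 37 °C for 27 h in 80 µL wells, starting at OD 0.1 before a 1:1 dilution, with compounds at 20 µM final (sweeteners 50 µM). Whole cultures were extracted with cold acetonitrile/methanol containing 0.1% formic acid, centrifuged, and amines were quantified by LC–triple-quadrupole MS (dynamic MRM) against external calibration curves with within-batch drift correction. Values are means of 2 biological replicates.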
For `O=C(OCCOCCO)c1ccccc1Nc1cccc(C(F)(F)F)c1` [Etofenamate] (20 µM), the “fold change of Putrescine concentration” value was 0.998 (inactive).
The same measure, in the same setting: then `CCCCOc1ccc(CC(=O)NO)cc1` [Bufexamac] (20 µM), with 0.959 (inactive).
On to `Cc1scc2c1N(C(=O)CN1CCN(C)CC1)c1ccccc1NC2=O` [Telenzepine dihydrochloride] (20 µM), for which the “fold change of Putrescine concentration” value is 0.984 (inactive).
On to `OC[C@H]1O[C@H](O[C@H]2O[C@H](CO)[C@@H](O)[C@H](O)[C@H]2O)[C@H](O)[C@@H](O)[C@@H]1O` [Trehalose] (50 µM), for which the “fold change of Putrescine concentration” value is 0.901 (inactive).
Same read-out and setting: then `NCCCC(O)(P(=O)(O)O)P(=O)(O)O` [Alendronate sodium] (20 µM), with 0.947 (inactive); and `CC(=O)Nc1ccc(CC(=O)O)cc1` [Actarit] (20 µM), with 1 (inactive).
Consider `CCCCc1cc2ccccc2c(OCCN(C)C)n1` [Dimethisoquin hydrochloride] (20 µM), for which the “fold change of Putrescine concentration” value is 0.983 (inactive).
On to `CC[C@H]1OC(=O)C[C@@H](O)[C@H](C)[C@@H](O[C@@H]2O[C@H](C)[C@@H](O[C@H]3C[C@@](C)(O)[C@@H](O)[C@H](C)O3)[C@H](N(C)C)[C@H]2O)[C@@H](CC=O)C[C@@H](C)C(=O)/C=C/C(C)=C/[C@@H]1CO[C@@H]1O[C@H](C)[C@@H](O)[C@@H](OC)[C@H]1OC` [Tylosin] (20 µM), for which the “fold change of Putrescine concentration” value is 1.05 (inactive).
On the same count and under the same terms, then `CN(C)CCC=C1c2ccccc2C=Cc2ccccc21` [Cyclobenzaprine hydrochloride] (20 µM), with 1 (inactive); and `CC(=C(CCO)SSCC1CCCO1)N(C=O)Cc1cnc(C)nc1N` (stereo in doubt) [Fursultiamine hydrochloride] (20 µM), with 1.01 (inactive).
The same measure, in the same setting: then `CCOC(=O)O[C@]1(C(=O)OCCl)CC[C@H]2[C@@H]3CCC4=CC(=O)C=C[C@]4(C)[C@H]3[C@@H](O)C[C@@]21C` [Loteprednol etabonate] (20 µM), with 1 (inactive); and `N[C@@H](CSCCCO)C(=O)O` [Fudosteine] (20 µM), with 1.02 (inactive).
On the same count and under the same terms, then `CC1=C(C)C(=O)C(C(CCCCCC(=O)O)c2ccccc2)=C(C)C1=O` (stereo not drawn) [Seratrodast] (20 µM), with 1.02 (inactive); and `C[C@]12C=CC(=O)C=C1CC[C@@H]1[C@@H]2C(=O)C[C@@]2(C)[C@H]1CC[C@]2(O)C(=O)CO` [Prednisone] (20 µM), with 0.941 (inactive).

For another test, the system named is Escherichia coli IAI1. The experiment in a line: fold change of Cadaverine concentration vs plate DMSO controls (fold change (ratio)); higher = more amine produced, active = hit call of the paper (significant change in both replicates, either direction). The following applies: incubation time: 27 h, anaerobic, 37 °C. In short, it runs like this:
as §1
`CN[C@H](CC(C)C)C(=O)N[C@H]1C(=O)N[C@@H](CC(N)=O)C(=O)N[C@H]2C(=O)N[C@H]3C(=O)N[C@H](C(=O)N[C@H](C(=O)O)c4cc(O)cc(O)c4-c4cc3ccc4O)[C@H](O)c3ccc(c(Cl)c3)Oc3cc2cc(c3O[C@@H]2O[C@H](CO)[C@@H](O)[C@H](O)[C@H]2O[C@H]2C[C@](C)(N)[C@H](O)[C@H](C)O2)Oc2ccc(cc2Cl)[C@H]1O` [Vancomycin hydrochloride] (20 µM): the “fold change of Cadaverine concentration” value is 0.953 (inactive).
The same measure, in the same setting: then `OC[C@H]1OC(O)[C@H](O)[C@H](O)[C@@H]1O` (stereo partly drawn) [D-allose] (50 µM), with 1.07 (inactive); and `COC1=CC(=O)C[C@@H](C)[C@]12Oc1c(Cl)c(OC)cc(OC)c1C2=O` [Griseofulvin] (20 µM), with 1.03 (inactive).
Take `CN1CCN(CCCN2c3ccccc3Sc3ccc(C(F)(F)F)cc32)CC1` [Trifluoperazine dihydrochloride] (20 µM): the “fold change of Cadaverine concentration” value is 1.05 (inactive).
As for `CCCN(CCC)S(=O)(=O)c1ccc(C(=O)O)cc1` [Probenecid] (20 µM), the “fold change of Cadaverine concentration” value was 1.04 (inactive).
With `C#C[C@]1(O)CC[C@H]2[C@@H]3CCC4=CC(=O)CC[C@@H]4[C@H]3CC[C@@]21C` [Norethindrone] (20 µM), the “fold change of Cadaverine concentration” value is 0.98 (inactive).
In the case of `NC(=O)c1ncn([C@@H]2O[C@H](CO)[C@@H](O)[C@H]2O)n1` [Ribavirin] (20 µM), the “fold change of Cadaverine concentration” value was 1.09 (inactive).
For the compound `Cc1c(O)cccc1C(=O)N[C@@H](CSc1ccccc1)[C@H](O)CN1C[C@H]2CCCC[C@H]2C[C@H]1C(=O)NC(C)(C)C` [Nelfinavir mesylate] (20 µM), the “fold change of Cadaverine concentration” value is 1.01 (inactive).
The same measure, in the same setting: then `CC1(C)S[C@@H]2[C@H](NC(=O)Cc3ccccc3)C(=O)N2[C@H]1C(=O)O` [Benzylpenicillin sodium] (20 µM), with 1.56 (active).
For the compound `COC(=O)Nc1nc2cc([S+]([O-])c3ccccc3)ccc2[nH]1` (stereo not drawn) [Oxfendazole] (20 µM), the “fold change of Cadaverine concentration” value was 0.981 (inactive).
On to `CCCc1nc(C)c2c(=O)nc(-c3cc(S(=O)(=O)N4CCN(CC)CC4)ccc3OCC)[nH]n12` [Vardenafil] (20 µM), for which the “fold change of Cadaverine concentration” value was 1.02 (inactive).
Regarding `NS(=O)(=O)c1cc(C(=O)O)cc(N2CCCC2)c1Oc1ccccc1` [Piretanide] (20 µM), the “fold change of Cadaverine concentration” value is 1.06 (inactive).
On the same count and under the same terms, then `C[C@H]1C[C@@H]2[C@H]([C@@H](O)C[C@@]3(C)[C@H]2CC[C@]3(O)C(=O)CO)[C@@]2(C)C=CC(=O)C=C12` [Methylprednisolone, 6-alpha] (20 µM), with 1.03 (inactive).
`Oc1ccc2ccccc2c1N=Nc1ccccc1` [Sudan I (1-phenylazo-2-hydroxynaphthalene)] (20 µM): the “fold change of Cadaverine concentration” value was 0.915 (inactive).
The same measure, in the same setting: then `CC(=O)OCC(=O)[C@@]1(O)CC[C@H]2[C@@H]3CCC4=CC(=O)CC[C@]4(C)[C@H]3[C@@H](O)C[C@@]21C` [Cortisol acetate] (20 µM), with 0.97 (inactive).
The same measure, in the same setting: then `CCN(CC)CCNc1ccc(CO)c2sc3ccccc3c(=O)c12` [Hycanthone] (20 µM), with 0.967 (inactive).
Still for that read-out and setting: then `CC(=O)NC[C@H]1CN(c2ccc(N3CCOCC3)c(F)c2)C(=O)O1` [Linezolid] (20 µM), with 0.777 (active); and `NNC(=O)c1ccncc1` [Isoniazid] (20 µM), with 1.01 (inactive).
On to `O=C(NCCO[N+](=O)[O-])c1cccnc1` [Nicorandil] (20 µM), for which the “fold change of Cadaverine concentration” value was 0.981 (inactive).
Same read-out and setting: then `CC(=O)[C@H]1CC[C@H]2[C@@H]3CC=C4C[C@@H](O)CC[C@]4(C)[C@H]3CC[C@]12C` [Pregnenolone] (20 µM), with 0.968 (inactive).
`OC[C@@H](O)[C@@H](O)[C@H](O)[C@H](O)CO` [Mannitol] (50 µM): the “fold change of Cadaverine concentration” value was 1.11 (inactive).
Same read-out and setting: then `CC[C@@]1(O)C(=O)OCc2c1cc1n(c2=O)Cc2cc3c(CN(C)C)c(O)ccc3nc2-1` [Topotecan] (20 µM), with 0.961 (inactive); and `CCCCc1ncc(/C=C(\Cc2cccs2)C(=O)O)n1Cc1ccc(C(=O)O)cc1` [Eprosartan mesylate] (20 µM), with 0.963 (inactive).
Same read-out and setting: then `CCN(CC)CC(=O)Nc1c(C)cccc1C` [Lidocaine hydrochloride] (20 µM), with 0.975 (inactive).
With `CC(C)c1nc(CN(C)C(=O)N[C@H](C(=O)N[C@@H](Cc2ccccc2)C[C@H](O)[C@H](Cc2ccccc2)NC(=O)OCc2cncs2)C(C)C)cs1` [Ritonavir] (20 µM), the “fold change of Cadaverine concentration” value is 0.99 (inactive).
The same measure, in the same setting: then `O=C(OCCOCCO)c1ccccc1Nc1cccc(C(F)(F)F)c1` [Etofenamate] (20 µM), with 1.02 (inactive); and `CCCCOc1ccc(CC(=O)NO)cc1` [Bufexamac] (20 µM), with 0.965 (inactive); and `Cc1scc2c1N(C(=O)CN1CCN(C)CC1)c1ccccc1NC2=O` [Telenzepine dihydrochloride] (20 µM), with 1 (inactive).
Still for that read-out and setting: then `OC[C@H]1O[C@H](O[C@H]2O[C@H](CO)[C@@H](O)[C@H](O)[C@H]2O)[C@H](O)[C@@H](O)[C@@H]1O` [Trehalose] (50 µM), with 0.831 (inactive); and `NCCCC(O)(P(=O)(O)O)P(=O)(O)O` [Alendronate sodium] (20 µM), with 1.01 (inactive); and `CC(=O)Nc1ccc(CC(=O)O)cc1` [Actarit] (20 µM), with 0.96 (inactive).
On to `CCCCc1cc2ccccc2c(OCCN(C)C)n1` [Dimethisoquin hydrochloride] (20 µM), for which the “fold change of Cadaverine concentration” value was 1.06 (inactive).
Still for that read-out and setting: then `CC[C@H]1OC(=O)C[C@@H](O)[C@H](C)[C@@H](O[C@@H]2O[C@H](C)[C@@H](O[C@H]3C[C@@](C)(O)[C@@H](O)[C@H](C)O3)[C@H](N(C)C)[C@H]2O)[C@@H](CC=O)C[C@@H](C)C(=O)/C=C/C(C)=C/[C@@H]1CO[C@@H]1O[C@H](C)[C@@H](O)[C@@H](OC)[C@H]1OC` [Tylosin] (20 µM), with 0.984 (inactive); and `CN(C)CCC=C1c2ccccc2C=Cc2ccccc21` [Cyclobenzaprine hydrochloride] (20 µM), with 1.01 (inactive); and `CC(=C(CCO)SSCC1CCCO1)N(C=O)Cc1cnc(C)nc1N` (stereo in doubt) [Fursultiamine hydrochloride] (20 µM), with 0.973 (inactive).
Same read-out and setting: then `CCOC(=O)O[C@]1(C(=O)OCCl)CC[C@H]2[C@@H]3CCC4=CC(=O)C=C[C@]4(C)[C@H]3[C@@H](O)C[C@@]21C` [Loteprednol etabonate] (20 µM), with 0.955 (inactive); and `N[C@@H](CSCCCO)C(=O)O` [Fudosteine] (20 µM), with 0.981 (inactive).
Same read-out and setting: then `CC1=C(C)C(=O)C(C(CCCCCC(=O)O)c2ccccc2)=C(C)C1=O` (stereo not drawn) [Seratrodast] (20 µM), with 0.965 (inactive).
For `C[C@]12C=CC(=O)C=C1CC[C@@H]1[C@@H]2C(=O)C[C@@]2(C)[C@H]1CC[C@]2(O)C(=O)CO` [Prednisone] (20 µM), the “fold change of Cadaverine concentration” value was 1.08 (inactive).
